Source: PubChem BioAssay (Buhrlage Lab, Dana-Farber Cancer Institute and Novartis Institutes for BioMedical Research (Cambridge, Mass))
USP8 inh = blocks human USP8 ubiquitin-rhodamine cleavage. inhibition, % at 20 µM. AID 1645853. 47,000 tested, 4.2% active. P40818. purified USP8, Ub-rhodamine cleavage fluorescence, 30 min
USP28 inh = inhibitors of human USP28 deubiquitinase | Q96RU2 | purified USP28, Ub-rhodamine cleavage fluorescence, 30 min | inhibition, % at 25 µM | 47,000 tested, 3% active | AID 1645857
USP30 block = human USP30 deubiquitinase inhibition; Q70CQ3; inhibition, % at 25 µM; purified USP30, Ub-rhodamine cleavage fluorescence; 47,000 tested, 5.3% active
USP10 block = blocks human USP10 ubiquitin-rhodamine cleavage; Q14694; purified USP10, Ub-rhodamine fluorescence, 60 min; inhibition, % at 20 µM; 47,000 tested, 1.1% active; AID 1645856
USP17 inh = blocks human USP17 ubiquitin-rhodamine cleavage. purified USP17, Ub-rhodamine cleavage fluorescence, 3 h. inhibition, % at 50 µM. 47,000 tested, 6.5% active
Hits are given with their value; . = inactive; / = no result shown. Rows were chosen to be rich in hits. Some 13% of all compounds tested hit in one or more screens of this group. Cut-off read from the data, not from the text of the source: active = inhibition above about 30%; inactive = the rest.

SMILES	USP8 inh	USP28 inh	USP30 block	USP10 block	USP17 inh
Cc1ccc(-c2nnn(CC(=O)N(c3ccc(C4CCCCC4)cc3)C(C(=O)NC3CCCCC3)c3ccc(F)cc3)n2)o1 (stereo unspecified)	.	.	.	.	33
COc1ccc(O)c(C(=O)OCc2cc(=O)oc3ccc4ccccc4c23)c1	36.7	.	.	.	50.9
COCCCNC(=O)c1ccc(Cn2c(=O)c3ccccc3n(CC(=O)N3CCN(c4ccccc4)CC3)c2=O)cc1	.	.	.	.	.
Cc1ccccc1-c1nnc(-c2ccc(C(=O)N(C)Cc3cccc(F)c3)cc2)o1	.	.	40	.	.
COCc1cc(C)nc2sc3c(c12)NC(c1ccc(NC(C)=O)cc1)N(Cc1ccccc1)C3=O (stereo unspecified)	.	.	72	.	53
CC1CCC(NC(=O)C2CCCN2S(=O)(=O)c2ccc3nc(-c4ccccc4)[nH]c3c2)CC1 (stereo unspecified)	.	.	.	.	34.1
O=C(Cn1cnc(-c2noc(-c3cccc(F)c3)n2)c1)Nc1ccccc1	65	.	.	.	.
CCN(CC)C(=O)Cn1cc(S(=O)(=O)Cc2ccccc2Cl)c2ccccc21	.	.	.	.	38
CCOc1ccc(N2Cc3ccc(OC)c(OC)c3C2=O)cc1	.	.	.	.	38
COc1ccc(CCNCc2cc3c(C)nn(-c4ccc(Cl)cc4)c3[nH]c2=O)cc1OC	78	.	.	.	.
C[C@H](NC(=O)N1CCn2c1nc1ccccc12)C(=O)NCc1ccc(F)cc1	.	.	41	.	34
O=C(Oc1coc(CSc2ncccn2)cc1=O)c1ccccc1Cl	.	.	.	.	.
O=C(COc1ccccc1)Nc1cc(-c2ccc(F)c(F)c2)no1	.	/	/	.	81
N#Cc1ccc(OCc2noc(-c3ccc(F)cc3)n2)cc1	38	.	.	.	.
COc1ccccc1-c1nn(-c2ccccc2)cc1C(=O)N1CCCc2ccccc21	.	.	.	.	.
Cc1ccc(-c2[nH]c3ccccc3c2C2c3ccccc3C(=O)N2CC(=O)O)cc1 (stereo unspecified)	61.5	.	.	.	.
O=S(=O)(c1ccc(-c2noc(COc3ccccc3)n2)cc1)N1CCOCC1	.	.	.	.	.
CCc1ccc(NC(=O)COC(=O)c2n[nH]c3ccccc23)cc1	.	43	.	.	71
O=C(COC(=O)c1ccccc1OCc1ccccc1)Nc1cccc2ccccc12	.	30	49	.	.
Cc1ccc(SCC(O)CN2CCN(c3ccccc3)CC2)cc1 (stereo unspecified)	.	.	.	.	.
COc1ccc2c(c1)CCc1c(C(=O)NCc3cccnc3)noc1-2	.	.	53	.	47
CCCc1cc(=O)oc2c3c(cc(OCC(=O)O)c12)OC(C)(C)CC3	.	.	.	.	.
O=C(COC(=O)c1ccccc1Nc1ccccc1)Nc1ccc2ccccc2c1	.	.	.	.	.
Cc1ccc(NC(=O)c2cc(C3CC3)on2)cc1	.	/	/	.	.
O=C(Cn1cnc(-c2noc(-c3ccccc3)n2)c1)Nc1ccccc1	90	/	/	42	.
SMILES	USP8 inh	USP28 inh	USP30 block	USP10 block	USP17 inh
Cc1ccc(C(=O)NCCc2nnc3ccc(SCc4c(F)cccc4Cl)nn23)cc1	.	.	30	.	.
CCOc1ccc(C(=O)N2CCC(c3nc4c(nnn4Cc4ccccc4Cl)c(=O)[nH]3)CC2)cc1	.	.	.	.	.
Cn1c(SCCOc2ccccc2Cl)nnc1-c1ccc2c(c1)OCCO2	.	38	39	.	.
COc1ccc(C(NS(=O)(=O)c2ccc(S(=O)(=O)N3CCOCC3)cc2)c2ccccc2)cc1 (stereo unspecified)	.	.	36	.	.
CC(C)c1ncc(Cl)c(C(=O)N2CCCC2c2cnn(C)c2)n1 (stereo unspecified)	.	.	.	.	.
Cc1ccccc1Cn1nnc2c(=O)n(Cc3nc(-c4ccccc4)no3)cnc21	.	.	.	.	.
Cc1nnc2ccc(-c3noc(Cc4cccc(F)c4)n3)cn12	.	.	.	.	/
COc1ccc(NS(=O)(=O)c2ccc(OC)c(NC(=O)c3ccc(OC)cc3)c2)cc1	.	.	.	.	.
COc1cc(OC)cc(C(=O)NCc2[nH]nc3ccccc23)c1	.	31	.	.	.
O=C(Nc1nc2c(s1)CCCC2C(=O)NCc1ccncc1)c1ccc2c(c1)OCO2 (stereo unspecified)	.	38	.	.	.
Cc1ccc(CNC(=O)CCCn2c(=O)c3ccccc3n(CC(=O)Nc3cc(C)[nH]n3)c2=O)cc1	.	.	.	.	.
CCOC(=O)c1sc2ccccc2c1S(=O)(=O)Nc1ccccc1	.	.	.	.	.
O=S(=O)(NNc1nc2ccccc2nc1C(F)(F)F)c1ccc(Br)cc1	.	.	36	.	.
Cn1ccc2ccn(CC(=O)NC3CCCC3)c(=O)c21	.	.	.	.	.
CN1[C@@H](CCC(=O)N2CC[C@@H](O)C2)CNC(=O)[C@@H]2[C@H]1CCN2CC(C)(C)C	.	.	.	.	.
COc1cc(NS(=O)(=O)c2ccc(NC(=O)COc3ccc(C)cc3Br)cc2)nc(OC)n1	.	.	45	38	.
Cc1ccc(S(=O)(=O)N(C)C)cc1NC(=O)Cc1ccc(Cl)c(Cl)c1	.	93	.	.	.
Cc1noc(-c2cc(=O)n(CC(=O)NCc3ccccc3)c3ccccc23)n1	.	.	.	.	53
O=C(NCc1ccc(Cl)cc1)[C@@H]1Cc2nc[nH]c2CN1Cc1ccc(Cl)cc1	50	.	.	.	.
CC(=O)Nc1cc(NC(=O)CSc2nnc(-c3ccco3)c(-c3ccco3)n2)ccc1C	73	.	.	.	46
O=C1CO[C@H]2CN(S(=O)(=O)c3ccccc3)C[C@H]2N1Cc1ccccn1	.	.	.	.	.
COc1ccc(C(=O)N(Cc2ccccc2)C(C)(C)c2ccccc2)c(OC)c1	.	.	44	.	.
CCN(C(=O)c1cc2c(s1)-c1ccccc1OC2)c1ccccc1F	.	51.9	.	.	.
CS(=O)(=O)N1CCCc2cc(C(=O)NCc3ccc4c(c3)OCO4)ccc21	.	.	.	.	.
Cc1cc(C)c(NC(=O)CCC(=O)N2CCSc3ccccc32)c(C)c1	.	.	.	.	.
SMILES	USP8 inh	USP28 inh	USP30 block	USP10 block	USP17 inh
CCc1ccccc1NC(=O)CNS(=O)(=O)c1cc(-c2noc(C)n2)ccc1C	.	.	.	.	.
CCN(CC)S(=O)(=O)c1cccc(NC(=O)c2ccc(OC(F)(F)F)cc2)c1	.	30	.	.	.
Cc1ccc2nc(SCC(=O)NCc3ccccc3)nc(=O)n2c1	.	.	.	.	.
CC(=O)N1CCc2cc(S(=O)(=O)NC(C(=O)Nc3nc4ccc(C)cc4s3)C(C)C)ccc21 (stereo unspecified)	30	.	.	.	.
CCOc1ccc(/C=C(\C(=O)N2CCCC2)n2ccccc2=O)cc1	.	.	.	.	.
Cc1cc(Cl)c2c(c1)[C@]1(C(=O)N2)N2CCC[C@H]2[C@@H](C(=O)c2cc3ccccc3o2)[C@]12C(=O)Nc1ccccc12	41	.	.	.	63
